Targets with a hit are over-represented here; the source holds about 7,900 in all. About 0.6% of all pairs of compound and target were hits. Values without a mark were called inactive.
Experiments:
Assay in all cases: log2 fold change, soluble protein after heating vs DMSO (PISA); higher = thermal stabilisation; K562 cells, 10 uM, 30 min; active = over 0.2 and 3.5 SD of the protein, either way, in both replicates (recomputed)
[1] = compound: C1COCCN1CCN2C3=CC=CC=C3N=C2NC(=O)C4=CC(=CC=C4)[N+](=O)[O-] [IRAK-1-4 Inhibitor I]
Summary of the method: (§1)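 For each measurement, 10 μM compound was applied for 30 min to K562 cells at 2×10^6 cells/mL. Aliquots were heated for 3 min across 48°C-58°C, pooled, and extracted in PBS with 0.5% NP-40 at 4°C; the supernatant after 21,000xg for 90 min was soluble protein. This was quantified by TMTpro 16plex LC-MS/MS with channel sums equalised, and thermal stability was reported relative to control samples from duplicates, on a log2 fold-change scale.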

[2] = compound: C=CC(=O)N1CCC[C@@H](n2nc(-c3ccc(Oc4ccccc4)cc3)c3c(N)ncnc32)C1 [ibrutinib]
Summary of the method: as §1

[3] = compound: CC(=O)c1cnc2ccc(-c3cc(Cl)c(O)c(Cl)c3)nc2c1N[C@H]1CC[C@H](CN(C)C)CC1
Summary of the method: as §1

[4] = compound: CC(C)(C)Cn1c(N)nc2ccc(-c3[nH]c(C(C)(C)C)nc3-c3ccc(F)cc3)nc21 [ralimetinib]
Summary of the method: as §1

[5] = compound: CC(C)(O)CC(=O)NCCn1ccc2ncnc(Nc3ccc(Oc4cccc(C(F)(F)F)c4)c(Cl)c3)c21
Summary of the method: as §1

[6] = compound: CC(C)C1=C2N=C(C=C(N2N=C1)NCC3=CC=CC=C3)NCCCCCCN
Summary of the method: as §1

[7] = compound: CC(C)C[C@@H](C=O)NC(=O)[C@H](CC(C)C)NC(=O)[C@H](CC(C)C)NC(=O)OCc1ccccc1
Summary of the method: as §1

[8] = compound: CC(C)N(C[C@H]1O[C@@H](n2cnc3c(N)ncnc32)[C@H](O)[C@@H]1O)[C@H]1C[C@@H](CCc2nc3cc(C(C)(C)C)ccc3[nH]2)C1 [pinometostat]
Summary of the method: as §1

[9] = compound: CC1=C(C(CC(=O)N1)C2=CC=C(C=C2)C(F)(F)F)C(=O)NC3=C(C=C4C(=C3)C=NN4)F
Summary of the method: as §1

[10] = compound: CC1=C(C2=C(C=C1)C(=O)C3=CC=CC=C3N2CCCN)C
Summary of the method: as §1

Chain of UniProt Q13895 (Q13895 whole entry, looked up): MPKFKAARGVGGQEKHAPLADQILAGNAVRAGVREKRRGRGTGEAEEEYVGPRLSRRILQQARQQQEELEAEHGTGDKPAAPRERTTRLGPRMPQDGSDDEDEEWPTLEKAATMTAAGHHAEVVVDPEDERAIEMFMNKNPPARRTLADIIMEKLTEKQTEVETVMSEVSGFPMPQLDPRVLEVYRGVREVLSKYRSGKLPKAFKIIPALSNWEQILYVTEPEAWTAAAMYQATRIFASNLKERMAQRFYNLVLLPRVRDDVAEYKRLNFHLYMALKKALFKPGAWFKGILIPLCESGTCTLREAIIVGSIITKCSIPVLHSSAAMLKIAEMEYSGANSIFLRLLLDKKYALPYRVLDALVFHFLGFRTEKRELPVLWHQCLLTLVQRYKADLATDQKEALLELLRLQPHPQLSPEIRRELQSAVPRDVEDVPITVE
Chain of UniProt P54707 (P54707 whole entry, looked up): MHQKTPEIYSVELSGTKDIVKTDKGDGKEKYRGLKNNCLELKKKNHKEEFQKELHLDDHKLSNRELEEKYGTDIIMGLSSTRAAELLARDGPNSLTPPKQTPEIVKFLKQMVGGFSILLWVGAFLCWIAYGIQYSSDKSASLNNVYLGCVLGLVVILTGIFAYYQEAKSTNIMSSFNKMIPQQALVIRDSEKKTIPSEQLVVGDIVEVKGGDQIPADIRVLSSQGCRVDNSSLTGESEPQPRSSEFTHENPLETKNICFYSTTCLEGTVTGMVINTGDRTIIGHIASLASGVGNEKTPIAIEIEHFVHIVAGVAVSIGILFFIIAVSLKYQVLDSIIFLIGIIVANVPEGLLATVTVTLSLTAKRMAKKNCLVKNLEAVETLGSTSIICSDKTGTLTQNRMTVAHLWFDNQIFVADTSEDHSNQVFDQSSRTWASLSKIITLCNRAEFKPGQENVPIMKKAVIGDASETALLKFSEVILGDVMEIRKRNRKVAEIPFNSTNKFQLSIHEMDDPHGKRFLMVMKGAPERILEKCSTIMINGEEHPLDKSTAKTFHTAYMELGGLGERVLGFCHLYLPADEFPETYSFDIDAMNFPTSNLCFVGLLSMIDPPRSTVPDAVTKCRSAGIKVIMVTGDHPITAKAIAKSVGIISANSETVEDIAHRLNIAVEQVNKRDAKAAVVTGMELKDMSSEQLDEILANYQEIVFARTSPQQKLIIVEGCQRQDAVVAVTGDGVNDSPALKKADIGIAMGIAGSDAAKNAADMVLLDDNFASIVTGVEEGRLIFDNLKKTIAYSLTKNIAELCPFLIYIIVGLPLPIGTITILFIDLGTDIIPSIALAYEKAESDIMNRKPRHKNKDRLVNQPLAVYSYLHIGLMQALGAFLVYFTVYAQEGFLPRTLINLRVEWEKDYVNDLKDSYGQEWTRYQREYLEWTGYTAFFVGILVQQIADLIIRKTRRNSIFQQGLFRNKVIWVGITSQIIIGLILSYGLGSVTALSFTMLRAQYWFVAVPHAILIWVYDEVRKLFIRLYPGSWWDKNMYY
Chain of UniProt P56385 (P56385 whole entry, looked up): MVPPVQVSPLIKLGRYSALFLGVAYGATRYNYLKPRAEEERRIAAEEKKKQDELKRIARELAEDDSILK
Chain of UniProt Q99943 (Q99943 whole entry, looked up): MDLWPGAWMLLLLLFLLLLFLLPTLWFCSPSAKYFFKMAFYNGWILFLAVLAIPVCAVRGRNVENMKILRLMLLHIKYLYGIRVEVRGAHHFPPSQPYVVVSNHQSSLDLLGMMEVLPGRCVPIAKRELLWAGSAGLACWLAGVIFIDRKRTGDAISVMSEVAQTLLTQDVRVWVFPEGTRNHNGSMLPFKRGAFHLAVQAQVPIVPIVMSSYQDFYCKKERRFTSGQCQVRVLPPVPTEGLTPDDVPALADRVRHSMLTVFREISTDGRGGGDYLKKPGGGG
Chain of UniProt Q06481 (Q06481 whole entry, looked up): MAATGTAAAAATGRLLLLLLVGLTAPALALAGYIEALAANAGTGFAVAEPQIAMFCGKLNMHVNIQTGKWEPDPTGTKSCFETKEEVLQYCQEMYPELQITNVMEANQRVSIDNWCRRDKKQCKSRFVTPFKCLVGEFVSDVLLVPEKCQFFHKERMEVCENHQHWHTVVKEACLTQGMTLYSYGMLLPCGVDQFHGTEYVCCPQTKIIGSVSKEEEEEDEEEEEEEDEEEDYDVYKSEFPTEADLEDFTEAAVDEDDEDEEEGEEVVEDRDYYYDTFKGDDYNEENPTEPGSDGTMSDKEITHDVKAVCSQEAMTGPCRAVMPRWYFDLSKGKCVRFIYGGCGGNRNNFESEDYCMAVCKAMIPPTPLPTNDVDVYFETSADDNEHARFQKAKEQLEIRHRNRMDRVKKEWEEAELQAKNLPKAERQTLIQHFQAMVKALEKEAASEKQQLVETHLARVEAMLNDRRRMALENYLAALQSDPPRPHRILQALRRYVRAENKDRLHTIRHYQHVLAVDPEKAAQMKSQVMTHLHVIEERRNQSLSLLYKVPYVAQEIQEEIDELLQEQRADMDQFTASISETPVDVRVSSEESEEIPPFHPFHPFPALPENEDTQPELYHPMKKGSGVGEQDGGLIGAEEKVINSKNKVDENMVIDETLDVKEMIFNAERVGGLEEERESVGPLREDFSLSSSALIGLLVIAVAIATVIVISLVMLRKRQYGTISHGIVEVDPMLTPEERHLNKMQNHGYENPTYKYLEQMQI
Chain of UniProt Q96GS6 (Q96GS6 whole entry, looked up): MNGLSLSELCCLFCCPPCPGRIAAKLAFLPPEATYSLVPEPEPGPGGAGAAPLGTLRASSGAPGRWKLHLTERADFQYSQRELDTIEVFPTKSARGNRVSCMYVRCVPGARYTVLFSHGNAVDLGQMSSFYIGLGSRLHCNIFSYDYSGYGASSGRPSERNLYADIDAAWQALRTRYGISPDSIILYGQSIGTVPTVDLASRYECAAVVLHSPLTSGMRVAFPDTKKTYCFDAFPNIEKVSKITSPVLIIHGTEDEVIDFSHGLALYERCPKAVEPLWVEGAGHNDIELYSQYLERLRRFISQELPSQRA
Chain of UniProt O95782 (O95782 whole entry, looked up): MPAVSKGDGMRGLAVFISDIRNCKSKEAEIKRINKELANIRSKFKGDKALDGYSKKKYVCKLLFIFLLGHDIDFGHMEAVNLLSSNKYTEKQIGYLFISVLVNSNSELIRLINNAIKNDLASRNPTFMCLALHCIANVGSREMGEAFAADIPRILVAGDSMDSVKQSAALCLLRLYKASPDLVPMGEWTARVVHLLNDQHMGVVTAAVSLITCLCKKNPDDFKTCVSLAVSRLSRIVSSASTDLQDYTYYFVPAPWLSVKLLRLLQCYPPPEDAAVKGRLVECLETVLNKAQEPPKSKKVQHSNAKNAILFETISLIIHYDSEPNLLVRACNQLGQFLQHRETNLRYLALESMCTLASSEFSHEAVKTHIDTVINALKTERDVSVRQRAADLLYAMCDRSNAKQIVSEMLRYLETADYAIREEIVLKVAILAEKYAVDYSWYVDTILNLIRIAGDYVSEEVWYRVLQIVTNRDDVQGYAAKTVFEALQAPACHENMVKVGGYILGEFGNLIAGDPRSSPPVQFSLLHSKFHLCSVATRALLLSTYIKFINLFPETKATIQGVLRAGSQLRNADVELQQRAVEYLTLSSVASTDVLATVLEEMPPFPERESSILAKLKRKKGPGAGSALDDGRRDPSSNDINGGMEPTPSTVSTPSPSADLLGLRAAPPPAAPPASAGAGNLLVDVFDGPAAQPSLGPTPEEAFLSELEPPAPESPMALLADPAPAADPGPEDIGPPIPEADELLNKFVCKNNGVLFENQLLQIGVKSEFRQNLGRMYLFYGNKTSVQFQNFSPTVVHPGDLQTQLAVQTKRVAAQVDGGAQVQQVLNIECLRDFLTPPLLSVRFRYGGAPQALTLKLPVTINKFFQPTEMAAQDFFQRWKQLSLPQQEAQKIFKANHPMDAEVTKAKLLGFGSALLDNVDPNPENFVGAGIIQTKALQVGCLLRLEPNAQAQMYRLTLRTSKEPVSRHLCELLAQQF
Chain of UniProt P35612 (P35612 whole entry, looked up): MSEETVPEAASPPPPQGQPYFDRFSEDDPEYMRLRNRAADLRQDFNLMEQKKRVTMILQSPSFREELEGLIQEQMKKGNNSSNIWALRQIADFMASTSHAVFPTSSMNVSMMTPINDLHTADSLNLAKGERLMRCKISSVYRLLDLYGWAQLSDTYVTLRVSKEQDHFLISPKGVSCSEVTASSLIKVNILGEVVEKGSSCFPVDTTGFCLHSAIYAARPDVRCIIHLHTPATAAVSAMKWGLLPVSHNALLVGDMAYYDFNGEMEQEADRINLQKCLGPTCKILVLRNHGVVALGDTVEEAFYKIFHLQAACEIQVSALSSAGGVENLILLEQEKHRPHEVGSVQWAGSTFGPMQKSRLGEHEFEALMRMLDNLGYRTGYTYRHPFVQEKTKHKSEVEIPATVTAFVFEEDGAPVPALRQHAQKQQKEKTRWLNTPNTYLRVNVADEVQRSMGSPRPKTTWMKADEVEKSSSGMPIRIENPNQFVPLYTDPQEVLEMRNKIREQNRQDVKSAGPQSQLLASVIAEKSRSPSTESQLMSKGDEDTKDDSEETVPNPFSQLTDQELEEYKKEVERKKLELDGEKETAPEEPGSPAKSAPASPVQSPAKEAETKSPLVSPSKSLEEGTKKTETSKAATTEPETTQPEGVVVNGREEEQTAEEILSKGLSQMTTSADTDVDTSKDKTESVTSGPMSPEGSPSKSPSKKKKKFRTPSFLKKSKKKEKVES
Chain of UniProt Q9P287 (Q9P287 whole entry, looked up): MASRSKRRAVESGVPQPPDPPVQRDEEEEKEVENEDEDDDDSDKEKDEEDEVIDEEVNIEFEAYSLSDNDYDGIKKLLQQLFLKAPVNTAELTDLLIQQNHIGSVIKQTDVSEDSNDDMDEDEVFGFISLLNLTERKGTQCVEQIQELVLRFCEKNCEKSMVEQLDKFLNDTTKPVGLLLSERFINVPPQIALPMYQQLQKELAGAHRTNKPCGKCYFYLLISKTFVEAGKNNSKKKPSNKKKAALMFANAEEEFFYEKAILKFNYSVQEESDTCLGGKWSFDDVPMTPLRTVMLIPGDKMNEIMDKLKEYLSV

Target | log2 fold change [1] | log2 fold change [2] | log2 fold change [3] | log2 fold change [4] | log2 fold change [5] | log2 fold change [6] | log2 fold change [7] | log2 fold change [8] | log2 fold change [9] | log2 fold change [10]
APOBEC3G (UniProt Q9HC16) | -0.064 | 0.103 | -0.111 | 0.128 | 0.075 | 0.046 | 0.077 | 0.11 | -0.09 | -0.492 (active)
ATP23 (UniProt Q9Y6H3) | 0.091 | -0.009 | -0.004 | -0.043 | 0.02 | -0.136 | 0.025 | -0.014 | 0.011 | -0.01
ATP5ME (UniProt P56385) | -0.003 | -0.002 | -0.019 | -0.04 | -0.044 | 0.031 | 0.011 | -0.036 | 0.011 | 0.039
APLP2 (UniProt Q06481) | -0.073 | -0.005 | -0.004 | 0.086 | 0.133 | 0.167 | 0.062 | 0 | -0.017 | -0.225
ACSL5 isoform 3 (UniProt Q9ULC5) | 0.02 | 0.03 | -0.017 | -0.03 | 0.014 | -0.354 (active) | -0.001 | 0.095 | 0.049 | 0.088
AP2A1 (UniProt O95782) | -0.054 | 0.01 | -0.14 | 0.052 | 0.027 | 0.023 | -0.06 | 0 | 0.01 | 0.081
ARPP19 (UniProt P56211) | 0.052 | -0.009 | 0 | 0.048 | -0.051 | 0.048 | -0.071 | -0.157 | 0.069 | -0.074
BLOC1S3 (UniProt Q6QNY0) | 0.018 | -0.037 | 0.427 (active) | -0.033 | -0.058 | 0.005 | -0.045 | -0.041 | -0.01 | 0.076
ACSL3 (UniProt O95573) | 0 | -0.001 | -0.035 | -0.009 | -0.086 | -0.025 | -0.009 | -0.004 | 0.023 | 0.035
ARF4 (UniProt P18085) | 0.072 | 0.003 | -0.027 | -0.019 | -0.103 | 0.117 | -0.032 | -0.042 | -0.071 | 0.128
APOB (UniProt P04114) | 0.042 | -0.012 | 0.045 | -0.239 | -0.295 | -0.438 | 0.403 | -0.171 | 0.066 | 0.021
ANAPC2 (UniProt Q9UJX6) | 0.018 | -0.045 | 0.005 | 0.011 | -0.025 | -0.083 | 0.055 | 0.078 | -0.044 | -0.051
ADK (UniProt P55263) | 0.08 | 0.034 | 0.184 | 0.246 | -0.002 | 0.074 | -0.058 | 0.016 | -0.101 | -0.001
ATP2A3 isoform 2 (UniProt Q93084) | 0.038 | -0.013 | 0.001 | -0.023 | 0.018 | -0.295 (active) | -0.044 | 0.005 | 0.012 | -0.009
ADD2 (UniProt P35612) | 0.04 | 0.009 | -0.172 | -0.021 | -0.004 | 0.042 | -0.024 | -0.015 | 0.01 | 0.029
BUB1B isoform 3 (UniProt O60566) | -0.092 | -0.039 | -0.023 | 0.106 | -0.089 | -0.098 | 0.09 | 0.11 | -0.011 | 0.017
ACAP2 (UniProt Q15057) | -0.033 | -0.012 | -0.038 | 0 | -0.031 | -0.065 | 0.061 | 0.029 | -0.036 | 0.004
BECN1 (UniProt Q14457) | -0.003 | -0.018 | 0.003 | -0.004 | -0.011 | -0.031 | -0.015 | -0.032 | -0.058 | 0.084
BYSL (UniProt Q13895) | -0.115 | -0.054 | 0.043 | 0.051 | -0.11 | -0.109 | 0.092 | 0.118 | -0.007 | -0.495 (active)
ATP13A3 (UniProt Q9H7F0) | 0.043 | -0.005 | 0.004 | -0.032 | -0.136 | -0.199 | 0.073 | -0.007 | 0.042 | -0.035
ALDH6A1 (UniProt Q02252) | 0.004 | -0.023 | -0.041 | 0.019 | -0.155 | -0.068 | -0.002 | -0.01 | -0.004 | 0.018
ARL6IP4 (UniProt Q66PJ3) | 0.049 | 0.026 | 0.018 | 0.01 | 0 | 0.075 | 0.021 | -0.03 | 0.064 | 0.049
ATIC (UniProt P31939) | 0.018 | 0.013 | -0.015 | -0.007 | 0 | 0.079 | -0.044 | -0.04 | -0.023 | 0.064
AGPAT1 (UniProt Q99943) | 0 | -0.083 | -0.051 | 0.012 | -0.109 | 0.06 | -0.005 | 0.02 | -0.006 | -0.017
ACSF3 (UniProt Q4G176) | 0.05 | -0.088 | -0.129 | -0.004 | -0.063 | -0.138 | 0.077 | 0.011 | -0.061 | 0.023
BCCIP (UniProt Q9P287) | -0.025 | -0.063 | -0.06 | -0.005 | 0.002 | 0.035 | 0.015 | 0.073 | -0.041 | 0.255 (active)
ABHD17A isoform 2 (UniProt Q96GS6) | 0.076 | 0.001 | -0.042 | -0.034 | -0.078 | -0.126 | 0.062 | 0.079 | -0.042 | 0.077
ABCB6 (UniProt Q9NP58) | -0.018 | 0.003 | 0.021 | 0.051 | -0.073 | -0.489 (active) | -0.007 | 0.037 | -0.058 | 0.065
ARL1 (UniProt P40616) | 0.007 | -0.031 | -0.06 | 0.029 | -0.09 | 0.044 | -0.049 | -0.039 | -0.065 | 0.066
ATP12A isoform 2 (UniProt P54707) | 0.013 | 0.009 | -0.033 | -0.031 | -0.036 | 0.162 | -0.005 | -0.03 | -0.02 | 0.086

Source: the supplement of paper PMC10849652
